Experimental data reported in the supplement of paper PMC10849652.
About 7,900 targets were measured; listed, in parts, are those with a hit and a random draw of the rest. About 0.6% of all pairs of compound and target were hits.

What was measured:
Assay in all cases: log2 fold change, soluble protein after heating vs DMSO (PISA); higher = thermal stabilisation; K562 cells, 10 uM, 30 min; active = over 0.2 and 3.5 SD of the protein, either way, in both replicates (recomputed)
[1] = compound: CS(=O)(=O)c1ccc(-c2cnc(N)c(C(=O)Nc3ccccc3)n2)cc1
Summary of the method: (§1)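 Aliquots of K562 cells (2×10^6 cells/mL) treated with 10 μM compound for 30 min were heated for 3 min over 48°C-58°C. After pooling and extraction in PBS with 0.5% NP-40 at 4°C, soluble protein from a 21,000xg, 90 min spin was quantified by TMTpro 16plex LC-MS/MS with channel sums equalised. Thermal stability is expressed against control samples, from duplicates, as a log2 fold change.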

crizotinib = compound: C[C@@H](Oc1cc(-c2cnn(C3CCNCC3)c2)cnc1N)c1c(Cl)ccc(F)c1Cl [crizotinib]
Summary of the method: as §1

[2] = compound: C[C@@H]1COCCN1C2=NC(=NC(=C2)C3(CC3)S(=O)(=O)C)C4=C5C=CNC5=CC=C4
Summary of the method: as §1

[3] = compound: C[C@H](C1=CC=C(C=C1)C(=O)NC2=C3C=CNC3=NC=C2)N
Summary of the method: as §1

duvelisib = compound: C[C@H](Nc1ncnc2nc[nH]c12)c1cc2cccc(Cl)c2c(=O)n1-c1ccccc1 [duvelisib]
Summary of the method: as §1

gandotinib = compound: Cc1cc(Nc2cc(CN3CCOCC3)c3nc(C)c(Cc4ccc(Cl)cc4F)n3n2)n[nH]1 [gandotinib]
Summary of the method: as §1

tozasertib = compound: Cc1cc(Nc2cc(N3CCN(C)CC3)nc(Sc3ccc(NC(=O)C4CC4)cc3)n2)n[nH]1 [tozasertib]
Summary of the method: as §1

[4] = compound: Cc1cc(SCc2sc(-c3ccc(C(F)(F)F)cc3)nc2C)ccc1OCC(=O)O
Summary of the method: as §1

doramapimod = compound: Cc1ccc(-n2nc(C(C)(C)C)cc2NC(=O)Nc2ccc(OCCN3CCOCC3)c3ccccc23)cc1 [doramapimod]
Summary of the method: as §1

ispinesib = compound: Cc1ccc(C(=O)N(CCCN)[C@@H](c2nc3cc(Cl)ccc3c(=O)n2Cc2ccccc2)C(C)C)cc1 [ispinesib]
Summary of the method: as §1

Measured: log2 fold change

PNPLA8 (UniProt Q9NP80)
inactive: [1] -0.009 | crizotinib -0.12 | [2] 0.002 | [3] -0.034 | duvelisib -0.003 | gandotinib 0.031 | tozasertib -0.011 | [4] -0.002 | doramapimod 0.023 | ispinesib -0.051

PEA15 isoform 2 (UniProt Q15121)
inactive: [1] 0.012 | crizotinib 0.136 | [2] 0.141 | [3] -0.048 | duvelisib 0.074 | gandotinib -0.073 | tozasertib 0.103 | [4] 0.048 | doramapimod 0.003 | ispinesib 0.034

PSMC3 (UniProt P17980)
Sequence of UniProt P17980 (P17980 whole entry, looked up): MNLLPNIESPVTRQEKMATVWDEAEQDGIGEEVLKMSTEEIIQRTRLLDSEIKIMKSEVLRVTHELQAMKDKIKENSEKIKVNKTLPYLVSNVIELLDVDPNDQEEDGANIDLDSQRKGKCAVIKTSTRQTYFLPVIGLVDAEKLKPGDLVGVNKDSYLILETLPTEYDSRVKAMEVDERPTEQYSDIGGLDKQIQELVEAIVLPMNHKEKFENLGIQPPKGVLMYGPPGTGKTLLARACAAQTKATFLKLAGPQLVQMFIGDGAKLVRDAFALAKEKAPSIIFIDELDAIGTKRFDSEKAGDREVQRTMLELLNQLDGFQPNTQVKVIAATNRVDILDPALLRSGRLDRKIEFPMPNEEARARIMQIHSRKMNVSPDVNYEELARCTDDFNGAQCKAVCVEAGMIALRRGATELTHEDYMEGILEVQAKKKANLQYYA
inactive: [1] 0.002 | crizotinib 0.012 | [2] -0.098 | [3] 0.067 | duvelisib -0.048 | gandotinib 0.027 | tozasertib 0.024 | [4] 0.011 | doramapimod 0.017 | ispinesib -0.024

PMM2 (UniProt O15305)
inactive: [1] 0.006 | crizotinib 0.08 | [2] 0.013 | [3] 0.012 | duvelisib 0.056 | gandotinib -0.045 | tozasertib -0.017 | [4] -0.031 | doramapimod -0.015 | ispinesib 0.009

PIK3C3 (UniProt Q8NEB9)
inactive: [1] 0.147 | crizotinib -0.037 | [2] -0.125 | [3] 0.06 | gandotinib 0.164 | tozasertib 0.012 | [4] -0.008 | doramapimod 0.127 | ispinesib -0.101
active: duvelisib 0.258

PHKG2 (UniProt P15735)
Sequence of UniProt P15735 (P15735 whole entry, looked up): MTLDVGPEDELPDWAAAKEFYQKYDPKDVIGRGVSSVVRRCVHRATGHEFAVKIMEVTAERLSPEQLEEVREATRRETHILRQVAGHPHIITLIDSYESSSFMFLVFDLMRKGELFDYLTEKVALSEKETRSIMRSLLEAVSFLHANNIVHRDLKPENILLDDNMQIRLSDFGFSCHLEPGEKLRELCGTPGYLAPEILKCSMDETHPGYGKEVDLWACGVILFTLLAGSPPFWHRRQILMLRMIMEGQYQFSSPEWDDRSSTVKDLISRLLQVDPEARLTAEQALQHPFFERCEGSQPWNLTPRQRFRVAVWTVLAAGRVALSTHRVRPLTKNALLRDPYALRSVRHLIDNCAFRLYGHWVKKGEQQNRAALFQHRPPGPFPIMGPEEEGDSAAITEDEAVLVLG
inactive: [1] 0.015 | crizotinib 0 | [2] -0.097 | [3] 0.053 | duvelisib -0.077 | gandotinib -0.017 | tozasertib -0.134 | [4] -0.006 | doramapimod 0.044 | ispinesib 0.018

PRPF38B (UniProt Q5VTL8)
active: [3] -0.269
inactive: [1] -0.051 | crizotinib -0.026 | [2] 0.058 | duvelisib 0.023 | gandotinib 0.001 | tozasertib -0.022 | [4] -0.002 | doramapimod 0.005 | ispinesib 0.193

PRPF4B (UniProt Q13523)
inactive: [1] 0.024 | crizotinib -0.006 | [2] -0.025 | [3] -0.089 | duvelisib -0.081 | gandotinib 0.007 | tozasertib 0.062 | [4] 0.01 | doramapimod 0.044 | ispinesib 0.082

PBX2 (UniProt P40425)
inactive: [1] -0.001 | crizotinib -0.14 | [2] 0.026 | [3] -0.051 | duvelisib 0.018 | tozasertib 0.062 | [4] 0.095 | doramapimod 0.119 | ispinesib -0.102
active: gandotinib -0.632

PRKCD (UniProt Q05655)
inactive: [1] 0.05 | crizotinib -0.008 | [2] 0.053 | [3] -0.215 | duvelisib 0.009 | gandotinib -0.056 | tozasertib -0.006 | [4] 0.007 | doramapimod 0.005 | ispinesib -0.007

PIP4K2A (UniProt P48426)
Sequence of UniProt P48426 (P48426 whole entry, looked up): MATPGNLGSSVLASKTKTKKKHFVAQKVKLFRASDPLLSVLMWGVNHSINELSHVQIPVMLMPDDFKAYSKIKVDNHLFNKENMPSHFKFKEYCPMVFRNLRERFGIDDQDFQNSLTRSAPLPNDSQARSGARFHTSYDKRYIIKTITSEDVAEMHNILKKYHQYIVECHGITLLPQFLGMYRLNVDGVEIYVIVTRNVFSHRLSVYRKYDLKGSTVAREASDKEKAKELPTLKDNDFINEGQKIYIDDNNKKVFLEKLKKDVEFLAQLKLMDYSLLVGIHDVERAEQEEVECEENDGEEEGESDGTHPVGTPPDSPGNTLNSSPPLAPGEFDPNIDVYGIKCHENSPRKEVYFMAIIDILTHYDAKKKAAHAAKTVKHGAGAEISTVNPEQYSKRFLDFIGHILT
inactive: crizotinib -0.032 | [2] 0.027 | [3] 0.013 | duvelisib -0.126 | gandotinib -0.084 | tozasertib -0.007 | [4] 0.042 | doramapimod 0.026 | ispinesib -0.052
active: [1] 0.411

PSMC6 (UniProt P62333)
inactive: [1] 0.032 | crizotinib 0.022 | [2] -0.047 | [3] 0.116 | duvelisib -0.033 | gandotinib 0.054 | tozasertib 0.031 | [4] -0.002 | doramapimod 0.021 | ispinesib 0.007

PRPF31 (UniProt Q8WWY3)
Sequence of UniProt Q8WWY3 (Q8WWY3 whole entry, looked up): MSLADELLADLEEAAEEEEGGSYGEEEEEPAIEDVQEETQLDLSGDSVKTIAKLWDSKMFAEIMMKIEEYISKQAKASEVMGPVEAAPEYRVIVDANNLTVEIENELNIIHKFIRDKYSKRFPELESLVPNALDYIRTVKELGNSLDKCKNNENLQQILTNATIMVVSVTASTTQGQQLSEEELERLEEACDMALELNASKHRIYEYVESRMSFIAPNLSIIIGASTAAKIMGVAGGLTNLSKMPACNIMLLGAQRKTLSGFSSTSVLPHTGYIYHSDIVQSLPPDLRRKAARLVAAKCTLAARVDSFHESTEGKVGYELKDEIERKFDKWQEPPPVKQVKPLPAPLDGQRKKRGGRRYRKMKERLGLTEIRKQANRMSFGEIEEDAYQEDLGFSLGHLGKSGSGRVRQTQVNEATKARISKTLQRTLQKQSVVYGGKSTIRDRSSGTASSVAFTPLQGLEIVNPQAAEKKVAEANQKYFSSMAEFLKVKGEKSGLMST
inactive: [1] 0.041 | crizotinib 0.013 | [2] 0.181 | [3] 0.137 | duvelisib 0.133 | gandotinib -0.044 | tozasertib 0.08 | [4] 0.159 | doramapimod 0.069 | ispinesib -0.029

PIP4K2B (UniProt P78356)
Sequence of UniProt P78356 (P78356 whole entry, looked up): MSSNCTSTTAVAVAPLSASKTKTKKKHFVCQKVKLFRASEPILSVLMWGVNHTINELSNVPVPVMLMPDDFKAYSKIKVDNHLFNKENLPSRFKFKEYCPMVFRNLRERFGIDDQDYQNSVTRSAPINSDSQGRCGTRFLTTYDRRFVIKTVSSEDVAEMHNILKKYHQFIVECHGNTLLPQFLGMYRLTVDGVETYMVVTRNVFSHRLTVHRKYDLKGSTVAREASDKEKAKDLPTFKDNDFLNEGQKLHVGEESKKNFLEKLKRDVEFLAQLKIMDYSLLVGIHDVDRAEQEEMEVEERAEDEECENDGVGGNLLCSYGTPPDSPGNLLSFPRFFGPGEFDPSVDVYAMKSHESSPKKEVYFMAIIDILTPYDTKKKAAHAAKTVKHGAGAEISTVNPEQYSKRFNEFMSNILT
active: [1] 0.63
inactive: crizotinib -0.01 | [2] 0.048 | [3] -0.072 | duvelisib 0.028 | gandotinib -0.031 | tozasertib -0.025 | [4] -0.009 | doramapimod -0.055 | ispinesib -0.007

PPM1G (UniProt O15355)
inactive: [1] 0.114 | crizotinib -0.028 | [2] 0.045 | [3] -0.083 | duvelisib 0.044 | gandotinib -0.026 | tozasertib 0.081 | [4] 0.171 | doramapimod -0.008 | ispinesib -0.055

PIGT (UniProt Q969N2)
inactive: [1] 0.033 | crizotinib 0.023 | [2] -0.017 | [3] 0.005 | duvelisib -0.045 | gandotinib -0.029 | tozasertib 0.029 | [4] 0.047 | doramapimod 0.036 | ispinesib 0

PDS5A (UniProt Q29RF7)
inactive: [1] 0.03 | crizotinib -0.383 | [2] 0.063 | [3] 0.043 | duvelisib 0.053 | gandotinib -0.099 | tozasertib 0.117 | [4] 0.182 | doramapimod -0.057 | ispinesib -0.127

PGGHG (UniProt Q32M88)
inactive: [1] 0.019 | crizotinib -0.01 | [2] 0.003 | [3] 0.175 | duvelisib 0.073 | gandotinib -0.039 | tozasertib -0.108 | [4] 0.049 | doramapimod 0.048 | ispinesib 0.05

PMPCA (UniProt Q10713)
inactive: [1] 0.006 | crizotinib -0.014 | [2] 0.033 | [3] -0.07 | duvelisib 0.055 | gandotinib -0.076 | tozasertib -0.022 | [4] -0.011 | doramapimod 0.028 | ispinesib -0.043

PPP2R5E (UniProt Q16537)
inactive: [1] -0.024 | crizotinib -0.15 | [2] 0.037 | [3] 0.105 | duvelisib 0.078 | gandotinib 0.167 | tozasertib -0.072 | [4] 0.015 | doramapimod -0.01 | ispinesib -0.024

PDCD6IP (UniProt Q8WUM4)
Sequence of UniProt Q8WUM4 (Q8WUM4 whole entry, looked up): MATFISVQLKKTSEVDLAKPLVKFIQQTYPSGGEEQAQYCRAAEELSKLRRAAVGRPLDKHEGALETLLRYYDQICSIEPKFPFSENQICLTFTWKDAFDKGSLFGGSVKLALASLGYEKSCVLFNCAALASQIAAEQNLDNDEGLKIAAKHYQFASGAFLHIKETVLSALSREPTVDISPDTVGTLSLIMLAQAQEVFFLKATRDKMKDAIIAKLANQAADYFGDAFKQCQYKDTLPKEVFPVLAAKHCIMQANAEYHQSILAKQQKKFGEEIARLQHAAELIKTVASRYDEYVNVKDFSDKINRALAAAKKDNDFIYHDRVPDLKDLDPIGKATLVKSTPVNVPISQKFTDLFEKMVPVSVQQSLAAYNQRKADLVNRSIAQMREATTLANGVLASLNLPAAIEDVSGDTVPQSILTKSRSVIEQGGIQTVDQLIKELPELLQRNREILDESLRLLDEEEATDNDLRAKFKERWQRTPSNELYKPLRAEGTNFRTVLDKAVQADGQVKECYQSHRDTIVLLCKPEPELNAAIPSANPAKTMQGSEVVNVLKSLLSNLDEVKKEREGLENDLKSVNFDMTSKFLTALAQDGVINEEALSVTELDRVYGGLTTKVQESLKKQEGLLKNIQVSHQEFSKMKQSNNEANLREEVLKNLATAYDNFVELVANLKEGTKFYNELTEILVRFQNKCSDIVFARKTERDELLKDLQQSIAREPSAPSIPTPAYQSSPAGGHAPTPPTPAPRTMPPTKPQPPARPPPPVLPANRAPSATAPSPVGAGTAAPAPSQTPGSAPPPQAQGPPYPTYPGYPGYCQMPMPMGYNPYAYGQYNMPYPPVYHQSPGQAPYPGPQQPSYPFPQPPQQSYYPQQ
inactive: [1] 0.078 | crizotinib -0.177 | [2] 0.067 | [3] 0.077 | duvelisib 0.026 | gandotinib -0.117 | tozasertib 0.085 | [4] 0.17 | doramapimod -0.042 | ispinesib -0.14

PRPF40A (UniProt O75400)
Sequence of UniProt O75400 (O75400 whole entry, looked up): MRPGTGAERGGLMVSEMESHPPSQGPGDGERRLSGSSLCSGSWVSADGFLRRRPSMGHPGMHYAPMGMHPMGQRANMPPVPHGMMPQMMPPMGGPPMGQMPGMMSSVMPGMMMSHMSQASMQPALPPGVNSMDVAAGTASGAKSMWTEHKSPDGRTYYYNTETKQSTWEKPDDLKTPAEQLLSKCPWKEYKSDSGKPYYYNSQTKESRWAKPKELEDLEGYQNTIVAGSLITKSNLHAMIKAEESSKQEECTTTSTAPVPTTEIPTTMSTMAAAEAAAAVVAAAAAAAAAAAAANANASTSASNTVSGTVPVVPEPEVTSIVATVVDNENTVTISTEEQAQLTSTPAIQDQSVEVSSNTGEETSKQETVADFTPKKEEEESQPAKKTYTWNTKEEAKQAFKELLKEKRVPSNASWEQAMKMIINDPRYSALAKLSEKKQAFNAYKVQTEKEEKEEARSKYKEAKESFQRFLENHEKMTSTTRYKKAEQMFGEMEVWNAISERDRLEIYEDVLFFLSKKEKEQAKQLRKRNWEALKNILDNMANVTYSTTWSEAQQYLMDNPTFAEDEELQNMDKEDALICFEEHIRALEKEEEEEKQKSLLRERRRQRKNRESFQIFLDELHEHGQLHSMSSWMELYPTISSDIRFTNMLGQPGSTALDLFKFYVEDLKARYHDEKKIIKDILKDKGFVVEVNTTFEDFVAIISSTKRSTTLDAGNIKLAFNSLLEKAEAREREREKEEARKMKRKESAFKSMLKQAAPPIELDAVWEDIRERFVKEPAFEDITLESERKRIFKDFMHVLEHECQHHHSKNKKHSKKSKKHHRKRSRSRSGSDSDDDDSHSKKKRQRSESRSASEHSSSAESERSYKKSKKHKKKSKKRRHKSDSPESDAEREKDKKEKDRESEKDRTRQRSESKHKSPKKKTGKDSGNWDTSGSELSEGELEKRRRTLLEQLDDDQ
inactive: [1] -0.023 | crizotinib 0.071 | [2] 0.105 | [3] -0.061 | duvelisib 0.018 | gandotinib -0.04 | tozasertib 0.061 | [4] 0.104 | doramapimod 0.021 | ispinesib -0.034

PSMD2 (UniProt Q13200)
inactive: [1] 0.017 | crizotinib 0.019 | [2] -0.063 | [3] 0.075 | duvelisib -0.064 | gandotinib 0.015 | tozasertib 0.023 | [4] 0.004 | doramapimod 0.021 | ispinesib -0.017

PXK (UniProt Q7Z7A4)
Sequence of UniProt Q7Z7A4 (Q7Z7A4 whole entry, looked up): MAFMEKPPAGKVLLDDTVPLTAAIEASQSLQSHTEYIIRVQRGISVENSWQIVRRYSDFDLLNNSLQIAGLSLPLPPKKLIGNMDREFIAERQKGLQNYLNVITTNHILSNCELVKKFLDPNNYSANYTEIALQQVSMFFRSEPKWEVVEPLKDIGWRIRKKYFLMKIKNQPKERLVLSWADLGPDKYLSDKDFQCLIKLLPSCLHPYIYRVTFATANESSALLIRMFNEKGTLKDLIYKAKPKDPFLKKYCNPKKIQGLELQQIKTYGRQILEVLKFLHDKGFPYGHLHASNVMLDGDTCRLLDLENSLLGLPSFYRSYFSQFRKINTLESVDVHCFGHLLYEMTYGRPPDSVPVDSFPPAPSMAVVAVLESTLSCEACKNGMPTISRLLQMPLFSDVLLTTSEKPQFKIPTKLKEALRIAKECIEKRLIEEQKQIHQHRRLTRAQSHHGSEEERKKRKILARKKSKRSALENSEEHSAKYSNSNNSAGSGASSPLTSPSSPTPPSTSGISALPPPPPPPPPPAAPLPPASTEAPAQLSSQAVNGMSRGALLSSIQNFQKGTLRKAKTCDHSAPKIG
inactive: [1] -0.06 | crizotinib -0.139 | [2] 0.032 | [3] -0.026 | duvelisib -0.023 | gandotinib -0.042 | tozasertib -0.024 | [4] 0.011 | doramapimod -0.025 | ispinesib -0.203

POLA1 (UniProt P09884)
inactive: [1] 0.01 | crizotinib -0.041 | [2] 0.065 | [3] -0.048 | duvelisib 0.046 | gandotinib -0.069 | tozasertib 0.083 | [4] 0.09 | doramapimod -0.029 | ispinesib -0.036

PPT1 (UniProt P50897)
Sequence of UniProt P50897 (P50897 whole entry, looked up): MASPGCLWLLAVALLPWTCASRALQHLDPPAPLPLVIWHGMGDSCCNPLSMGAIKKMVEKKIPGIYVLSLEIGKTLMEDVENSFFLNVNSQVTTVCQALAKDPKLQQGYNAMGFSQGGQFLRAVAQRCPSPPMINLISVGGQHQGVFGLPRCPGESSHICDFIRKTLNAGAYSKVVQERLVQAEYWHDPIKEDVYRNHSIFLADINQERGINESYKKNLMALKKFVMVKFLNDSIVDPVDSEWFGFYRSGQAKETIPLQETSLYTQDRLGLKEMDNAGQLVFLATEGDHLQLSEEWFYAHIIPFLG
inactive: [1] 0.022 | [2] -0.008 | [3] -0.029 | duvelisib 0.023 | gandotinib -0.018 | tozasertib -0.012 | [4] 0.023 | doramapimod -0.004
active: crizotinib -0.57 | ispinesib -0.394

PSMD13 (UniProt Q9UNM6)
inactive: [1] 0.048 | crizotinib 0.008 | [2] -0.012 | [3] 0.092 | duvelisib -0.028 | gandotinib -0.016 | tozasertib 0.062 | [4] 0.052 | doramapimod 0.026 | ispinesib -0.008

PRPF3 (UniProt O43395)
inactive: [1] 0.009 | crizotinib -0.025 | [2] 0.114 | [3] 0.193 | duvelisib 0.053 | gandotinib -0.067 | tozasertib 0.007 | [4] 0.174 | doramapimod -0.024 | ispinesib 0.025

POLR2D (UniProt O15514)
inactive: [1] 0.006 | crizotinib 0.192 | [2] -0.08 | [3] 0.038 | duvelisib 0.065 | gandotinib 0.158 | tozasertib -0.012 | [4] -0.068 | doramapimod -0.024 | ispinesib 0.017

PITRM1 isoform 2 (UniProt Q5JRX3)
inactive: [1] -0.042 | crizotinib 0.01 | [2] 0.094 | [3] -0.023 | duvelisib 0.072 | gandotinib 0.038 | tozasertib -0.029 | [4] 0 | doramapimod -0.014
active: ispinesib -0.38
